PubChem BioAssay (Tox21)
Records with an inconclusive call do not appear. Calls of active or inactive are those of the source. Unless noted, calls follow the shape of the dose curve; as a rule, active = well fitted curve in the direction sought with a large enough effect in the repeat runs; inconclusive = weak or mixed curves; inactive = no such curve, though single readings can be large; an effect the other way counts as inactive or inconclusive.

Experiments:
[1] = qHTS assay to identify small molecule agonists of the peroxisome proliferator-activated receptor delta (PPARd) signaling pathway - cell viability counter screen (AID 743211); also: nearly all actives have a fitted effect of over 55% in size
How it was run: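 Viability of GeneBLAzer PPARd UAS-bla HEK293H cells was assessed after 17 h compound incubation at 37C, using CellTiter-Glo reagent added after the reporter read and luminescence recorded 30 min later.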

[2] = target: Peroxisome proliferator-activated receptor delta (Homo sapiens) (UniProt Q03181); assay: qHTS assay to identify small molecule agonists of the peroxisome proliferator-activated receptor delta (PPARd) signaling pathway (AID 743212; calls by dose curve)
Sequence of Peroxisome proliferator-activated receptor delta (Homo sapiens) (Q03181 whole entry, looked up): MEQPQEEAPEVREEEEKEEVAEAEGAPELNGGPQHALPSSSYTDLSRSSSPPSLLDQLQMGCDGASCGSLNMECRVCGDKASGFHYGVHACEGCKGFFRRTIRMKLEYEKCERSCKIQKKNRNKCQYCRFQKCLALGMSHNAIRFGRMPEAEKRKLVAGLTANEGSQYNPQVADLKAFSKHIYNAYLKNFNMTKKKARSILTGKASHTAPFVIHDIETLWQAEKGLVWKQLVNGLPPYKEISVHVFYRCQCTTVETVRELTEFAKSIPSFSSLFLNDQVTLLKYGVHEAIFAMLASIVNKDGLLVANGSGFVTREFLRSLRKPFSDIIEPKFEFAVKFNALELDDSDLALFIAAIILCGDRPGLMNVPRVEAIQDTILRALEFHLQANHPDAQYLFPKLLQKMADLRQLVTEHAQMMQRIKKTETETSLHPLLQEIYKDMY
How it was run: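 Read-out: beta-lactamase FRET fluorescence after 2 h room-temperature incubation with LiveBLAzer B/G substrate. Cells were HEK293H carrying a UAS-bla reporter for PPARd, treated at 37 C with DMSO-dissolved compounds.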

[3] = qHTS assay to identify small molecule antagonists of the peroxisome proliferator-activated receptor delta (PPARd) signaling pathway - cell viability counter screen (AID 743213); also: nearly all actives have a fitted effect of over 50% in size
How it was run: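 Same-well viability: cells pre-incubated 5 h, dosed with compound plus 300 nM L165041, kept 17 h at 37 C, FRET substrate 2 h RT, then CellTiter-Glo 30 min RT and luminescence.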

[4] = target: Peroxisome proliferator-activated receptor delta (Homo sapiens) (UniProt Q03181); assay: qHTS assay to identify small molecule antagonists of the peroxisome proliferator-activated receptor delta (PPARd) signaling pathway (AID 743215; active = well fitted inhibition curve with a large enough effect in the signal ratio in the repeat runs, not every such curve was filed as active; the % refers to the signal ratio;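 also: cells stimulated with agonist L165041 at 300 nM final during compound exposure; series mostly up to about 62 µM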)
How it was run: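 Agonist L165041 (300 nM final) added with compound to PPARd-bla HEK293H UAS-bla reporter cells; 17 h incubation at 37 C. Read-out: LiveBLAzer FRET substrate, 2 h at room temperature, fluorescence intensity.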

[5] = target: Bile acid receptor (Homo sapiens) (UniProt Q96RI1); assay: qHTS assay to identify small molecule antagonists of the farnesoid-X-receptor (FXR) signaling pathway (AID 743217; active = well fitted inhibition curve with a large enough effect in the signal ratio in the repeat runs, not every such curve was filed as active; the % refers to the signal ratio)
Sequence of Bile acid receptor (Homo sapiens) (Q96RI1 whole entry, looked up): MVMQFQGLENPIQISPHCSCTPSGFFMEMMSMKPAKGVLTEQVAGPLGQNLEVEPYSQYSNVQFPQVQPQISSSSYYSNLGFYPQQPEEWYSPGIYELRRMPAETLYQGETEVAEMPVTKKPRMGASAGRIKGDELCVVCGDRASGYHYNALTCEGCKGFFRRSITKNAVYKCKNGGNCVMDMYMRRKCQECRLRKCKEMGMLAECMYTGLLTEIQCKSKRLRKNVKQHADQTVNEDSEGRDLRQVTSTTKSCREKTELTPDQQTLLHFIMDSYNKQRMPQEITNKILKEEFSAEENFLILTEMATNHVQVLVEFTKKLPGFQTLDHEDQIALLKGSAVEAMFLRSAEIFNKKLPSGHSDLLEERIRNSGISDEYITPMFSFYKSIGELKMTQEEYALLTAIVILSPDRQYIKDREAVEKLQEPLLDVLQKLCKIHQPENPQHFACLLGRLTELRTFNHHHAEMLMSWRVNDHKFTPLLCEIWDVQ
How it was run: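 Antagonist mode: chenodeoxycholic acid at 50 uM final stimulates a UAS-driven beta-lactamase reporter in HEK 293T FXR-bla cells during 16 h, 37C compound exposure. Read-out is FRET substrate fluorescence after 2 h at room temperature.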

[6] = qHTS assay to identify small molecule agonists of the farnesoid-X-receptor (FXR) signaling pathway - cell viability counter screen (AID 743218); also: nearly all actives have a fitted effect of over 45% in size
How it was run: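 Viability counter screen in the same wells: CellTiter-Glo luminescence, 30 min room-temperature incubation, measured after the beta-lactamase read. Cells were GeneBLAzer FXR-UAS-bla HEK 293T, compound-treated 16 h at 37C.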

[7] = target: Bile acid receptor (Homo sapiens) (UniProt Q96RI1); assay: qHTS assay to identify small molecule agonists of the farnesoid-X-receptor (FXR) signaling pathway (AID 743220; active = well fitted activation curve with a large enough effect in the signal ratio in the repeat runs, not every such curve was filed as active; the % refers to the signal ratio)
How it was run: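 FXR-UAS-bla HEK 293T cells carrying a UAS-driven beta-lactamase reporter were plated for 5 h at 37C/5% CO2, then exposed to DMSO-dissolved Tox21 10K compounds for 16 h at 37C. A LiveBLAzer B/G FRET substrate was loaded for 2 h at room temperature before fluorescence reading.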

[8] = qHTS assay to identify small molecule antagonists of the farnesoid-X-receptor (FXR) signaling pathway - cell viability counter screen (AID 743221; active = well fitted cell-killing curve with a large enough effect in the repeat runs, not every such curve was filed as active; also: nearly all actives have a fitted effect of over 50% in size)
How it was run: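 Quantitative HTS of the Tox21 10K library run in parallel with the beta-lactamase reporter read. HEK 293T cells carrying a UAS-driven bla reporter got compound and 50 uM CDCA (final) for 16 h; ATP-based luminescence followed.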

[9] = qHTS assay to identify small molecule agonists of the NFkB signaling pathway (AID 1159509; active = well fitted curve in the direction sought with a large enough effect in the signal ratio in the repeat runs, not every such curve was filed as active; the % refers to the signal ratio; also: series mostly up to about 61 µM)
How it was run: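 Readout: FRET fluorescence, 405 nm excitation, 460/530 nm emission; beta-lactamase expression disrupts FRET. Cells: ME-180 stably carrying NF-kB-driven bla reporter. Compound exposure 5 hr, 37 C, 5% CO2.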

[10] = qHTS assay to identify small molecule agonists of the endoplasmic reticulum stress response signaling pathway (AID 1159516; active = well fitted activation curve with a large enough effect in the signal ratio in the repeat runs, not every such curve was filed as active; the % refers to the signal ratio)
How it was run: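 Ratiometric FRET readout (405 nm excitation; 460 and 530 nm emission) of a beta-lactamase gene driven by the ER stress response element, after 2 hr substrate loading. HeLa ESRE-bla cells were seeded overnight and treated with compounds for only 5 hr at 37 C.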

[11] = qHTS assay to identify small molecule agonists of the endoplasmic reticulum stress response signaling pathway - cell viability counter screen (AID 1159517; calls by dose curve; also: series mostly up to about 61 µM; nearly all actives have a fitted effect of over 50% in size)
How it was run: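 Steps: seed 1,500 ESRE-bla HeLa cells per well; incubate overnight at 37 C, 5% CO2; add compounds in DMSO for 5 hr; run FRET substrate 2 hr RT; add CellTiter-Glo, wait 30 min, read luminescence.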

[12] = qHTS assay to identify small molecule antagonists of the retinoid-related orphan receptor gamma (ROR-gamma) signaling pathway - cell viability counter screen (AID 1159520); also: nearly all actives have a fitted effect of over 50% in size
How it was run: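 Tet-on ROR gamma CHO cells were given compounds for 2 hr, then doxycycline hyclate at 1 uM final, and incubated 16 hr at 37 C. Viability was measured as ATP content by CellTiter-Glo luminescence.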

[13] = target: Nuclear receptor ROR-gamma (Homo sapiens) (UniProt P51449); assay: qHTS assay to identify small molecule antagonists of the retinoid-related orphan receptor gamma (ROR-gamma) signaling pathway (AID 1159521)
How it was run: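 RORγ antagonism is scored from reduced reporter luminescence in Tet-on CHO cells. Induction used 1 uM final doxycycline hyclate for 16 h at 37 C, following a 2 h compound exposure.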

[14] = qHTS assay to identify small molecule agonists of the AP-1 signaling pathway - cell viability counter screen (AID 1159525; calls by dose curve; also: nearly all actives have a fitted effect of over 55% in size)
How it was run: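 Same-well cytotoxicity counter screen of the Tox21 10K library in ME-180 cells. The readout is ATP-dependent luminescence after 5 h compound treatment. Data are normalised to DMSO and tetra n-octyl ammonium bromide controls.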

[15] = qHTS assay to identify small molecule agonists of the AP-1 signaling pathway (AID 1159526; calls by dose curve)
[16] = target: Vitamin D3 receptor (Homo sapiens) (UniProt P11473); assay: qHTS assay to identify small molecule agonists of the vitamin D receptor (VDR) signaling pathway (AID 743222; calls by dose curve)
Sequence of Vitamin D3 receptor (Homo sapiens) (P11473 whole entry, looked up): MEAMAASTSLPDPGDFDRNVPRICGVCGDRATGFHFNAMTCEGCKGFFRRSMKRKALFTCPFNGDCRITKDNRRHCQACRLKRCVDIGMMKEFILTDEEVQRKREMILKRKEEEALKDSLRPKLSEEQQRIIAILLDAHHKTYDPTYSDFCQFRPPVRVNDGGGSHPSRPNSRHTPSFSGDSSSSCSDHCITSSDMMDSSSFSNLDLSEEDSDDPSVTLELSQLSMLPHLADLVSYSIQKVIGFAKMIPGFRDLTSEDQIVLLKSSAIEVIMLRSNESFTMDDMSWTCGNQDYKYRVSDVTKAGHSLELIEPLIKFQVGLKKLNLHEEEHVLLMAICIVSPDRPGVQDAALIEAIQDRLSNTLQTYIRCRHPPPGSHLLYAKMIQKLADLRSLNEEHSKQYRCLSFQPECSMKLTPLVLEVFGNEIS
How it was run: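 Agonist mode, beta-lactamase reporter: fluorescence from LiveBLAzer B/G FRET substrate (2 h, room temperature) read after 16 h compound treatment at 37 C of VDR-bla cells, which were pre-incubated 4 h after seeding.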

[17] = target: Vitamin D3 receptor (Homo sapiens) (UniProt P11473); assay: qHTS assay to identify small molecule antagonists of the vitamin D receptor (VDR) signaling pathway (AID 743223; active = well fitted inhibition curve with a large enough effect in the signal ratio in the repeat runs, not every such curve was filed as active; the % refers to the signal ratio)
How it was run: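 Fluorescence from LiveBLAzer B/G FRET substrate, read after 2 h at room temperature, reflects beta-lactamase reporter activity in VDR-bla cells treated 16 h at 37C with compounds and agonist 1alpha,25-dihydroxyvitamin D3 (3 nM final).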

[18] = qHTS assay to identify small molecule antagonists of the vitamin D receptor (VDR) signaling pathway - cell viability counter screen (AID 743225); also: nearly all actives have a fitted effect of over 50% in size
How it was run: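 Cells (VDR-UAS-bla HEK 293T) are plated, rested 4 h at 37C, dosed with compound and 3 nM final 1-alpha,25-dihydroxy vitamin D3, and incubated 16 h. Viability is taken from CellTiter-Glo luminescence in the reporter wells.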

[19] = qHTS assay to identify small molecule agonists of the vitamin D receptor (VDR) signaling pathway - cell viability counter screen (AID 743224)
How it was run: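 Counter screen run in the same wells as the VDR-bla reporter assay: CellTiter-Glo luminescence, 30 min at room temperature, after 16 h compound treatment at 37C of cells pre-plated for 4 h.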

[20] = qHTS assay to identify small molecule agonists of the NFkB signaling pathway - cell viability counter screen (AID 1159515; calls by dose curve; also: series mostly up to about 61 µM; nearly all actives have a fitted effect of over 55% in size)
How it was run: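 Read by CellTiter-Glo luminescence (30 min, room temperature) in the wells also used for the beta-lactamase FRET read. ME-180 NFkB-bla cells at 2,000 per well were plated overnight, then exposed to compound for 5 hr at 37 C.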

Measured: Potency

CCN(C)C(=O)Oc1cccc([C@H](C)N(C)C)c1
not listed: [16] | [17] | [18] | [19] | [20]
inactive: all other assays above

N#Cc1ccc(C(=O)O)cc1
not listed: [2] | [4] | [5] | [13] | [19] | [20]
inactive: all other assays above

O=C1c2ccccc2C(=O)C1c1ccccc1
not listed: [9] | [16] | [17]
inactive: all other assays above

O=C(OCC(COC(=O)c1cccnc1)(COC(=O)c1cccnc1)COC(=O)c1cccnc1)c1cccnc1
not listed: [5] | [7] | [16] | [20]
inactive: all other assays above

Cc1cccc(C)c1NC(=O)c1ccccc1C(=O)O
not listed: [2] | [4] | [5] | [7] | [20]
inactive: all other assays above

COc1cc2c(cc1OC)C(=O)CC2
not listed: [4] | [5] | [7] | [18] | [20]
inactive: all other assays above

C=C(C)C(=O)OCCNC(C)(C)C
not listed: [2] | [4] | [5] | [7] | [18] | [20]
inactive: all other assays above

CCc1ccc(C=O)cc1
not listed: [5] | [7] | [19] | [20]
inactive: all other assays above

C=C(C)C1CCC(C)(O)CC1 (stereo unspecified)
not listed: [2] | [4] | [5] | [7] | [14] | [19] | [20]
inactive: all other assays above

CCCCC(CC)COCCO (stereo unspecified)
not listed: [5] | [6] | [7] | [18] | [19] | [20]
inactive: all other assays above

CC(CO)c1ccccc1 (stereo unspecified)
not listed: [2] | [4] | [5] | [7] | [13] | [14] | [16] | [17]
inactive: all other assays above

CC(=O)N[C@@H](CCC(=O)O)C(=O)O
not listed: [2] | [4] | [5] | [7] | [13] | [16] | [17] | [18]
inactive: all other assays above

COC(=O)CCCCCCCC(=O)OC
not listed: [1] | [2] | [4] | [5] | [7] | [14] | [19] | [20]
inactive: all other assays above

COc1ccc2c(c1OC)C(=O)O[C@@H]2[C@H]1c2c(cc3c(c2OC)OCO3)CCN1C
not listed: [3] | [4] | [5] | [7] | [17] | [20]
inactive: all other assays above

COP(=O)(OC)OC(c1ccc(Cl)cc1)P(=O)(OC)OC (stereo unspecified)
not listed: [5] | [7] | [20]
inactive: all other assays above
